Assay results reported in PubChem BioAssay AID1159580 (chemical genetic matrix, 2015).
The campaign covered roughly 5,500 compounds. About 2,000 (36%) were called active. Inconclusive results (about 18%) are left out. No stated cut-off is given here; in the data, active means normalized growth mostly below about 0.91 (no sharp cut-off); inconclusive means no clear call, values can overlap the other calls; inactive means mostly above about 0.92. This is one part of the list.

Test: chemical genetic growth profiling, strain panel (AID 1159580);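 further: tested at 20 µM; growth read once vehicle control cultures reached saturation at 30 °C; 1 = growth at the plate median or of vehicle wells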
Conditions: growth OD

Measured: normalized growth

ClC1C(Cl)C(Cl)C(Cl)C(Cl)C1Cl (stereo unspecified)
inactive: S. cerevisiae deletion strains, locus YJR075W, strain HOC1, stronger effect = lower value 0.926 | S. cerevisiae deletion strains, locus YKL009W, strain mrt4, stronger effect = lower value 0.964 | S. cerevisiae deletion strains, locus YKL190W, strain CNB1, stronger effect = lower value 0.954 | S. cerevisiae deletion strains, locus YKR026C, strain gcn3, stronger effect = lower value 0.964 | S. cerevisiae deletion strains, locus YKR091W, strain srl3, stronger effect = lower value 0.963 | S. cerevisiae deletion strains, locus YLL001W, strain dnm1, stronger effect = lower value 0.938 | S. cerevisiae deletion strains, locus YLL026W, stronger effect = lower value 0.956 | S. cerevisiae deletion strains, locus YLL041C, strain sdh2, stronger effect = lower value 0.979 | S. cerevisiae deletion strains, locus YLR058C, strain SHM2, stronger effect = lower value 0.942 | S. cerevisiae deletion strains, locus YLR102C, strain apc9, stronger effect = lower value 0.935 | S. cerevisiae deletion strains, locus YLR113W, strain HOG1, stronger effect = lower value 0.862 | S. cerevisiae deletion strains, locus YLR258W, strain gsy2, stronger effect = lower value 0.969 | S. cerevisiae deletion strains, locus YLR268W, strain sec22, stronger effect = lower value 0.949 | S. cerevisiae deletion strains, locus YLR330W, strain CHS5, stronger effect = lower value 0.948 | S. cerevisiae deletion strains, locus YLR342W, strain FKS1 (second series), stronger effect = lower value 0.947 | S. cerevisiae deletion strains, locus YLR357W, strain rsc2, stronger effect = lower value 0.996 | S. cerevisiae deletion strains, locus YLR370C, strain arc18, stronger effect = lower value 0.975 | S. cerevisiae deletion strains, locus YLR371W, strain rom2, stronger effect = lower value 0.944 | S. cerevisiae deletion strains, locus YLR384C, strain iki3, stronger effect = lower value 0.991 | S. cerevisiae deletion strains, locus YLR418C, strain cdc73, stronger effect = lower value 0.843 | S. cerevisiae deletion strains, locus YML016C, strain PPZ1, stronger effect = lower value 0.945 | S. cerevisiae deletion strains, locus YML032C, strain rad52, stronger effect = lower value 0.927 | S. cerevisiae deletion strains, locus YML120C, strain ndi1, stronger effect = lower value 0.978 | S. cerevisiae deletion strains, locus YMR078C, strain ctf18, stronger effect = lower value 0.918 | S. cerevisiae deletion strains, locus YMR125W, strain sto1, stronger effect = lower value 1.03 | S. cerevisiae deletion strains, locus YMR129W, stronger effect = lower value 0.988 | S. cerevisiae deletion strains, locus YMR223W, strain ubp8, stronger effect = lower value 0.956 | S. cerevisiae deletion strains, locus YMR231W, strain pep5, stronger effect = lower value 1.01 | S. cerevisiae deletion strains, locus YMR263W, strain SAP30, stronger effect = lower value 0.955 | S. cerevisiae deletion strains, locus YMR307W, strain GAS1, stronger effect = lower value 1.07 | S. cerevisiae deletion strains, locus YNL067W, strain RPL9B, stronger effect = lower value 0.968 | S. cerevisiae deletion strains, locus YNL128W, strain TEP1, stronger effect = lower value 0.958 | S. cerevisiae deletion strains, locus YNL153C, strain GIM3, stronger effect = lower value 0.969 | S. cerevisiae deletion strains, locus YNL183C, strain NPR1, stronger effect = lower value 0.905 | S. cerevisiae deletion strains, locus YNL209W, strain ssb2, stronger effect = lower value 0.992 | S. cerevisiae deletion strains, locus YNL233W, strain BNI4, stronger effect = lower value 0.975 | S. cerevisiae deletion strains, locus YNL248C, strain rpa49, stronger effect = lower value 0.995 | S. cerevisiae deletion strains, locus YNL250W, strain rad50, stronger effect = lower value 0.909 | S. cerevisiae deletion strains, locus YNL271C, strain bni1, stronger effect = lower value 0.948 | S. cerevisiae deletion strains, locus YNL298W, strain CLA4, stronger effect = lower value 0.946 | S. cerevisiae deletion strains, locus YNL322C, strain KRE1 (second series), stronger effect = lower value 0.969 | S. cerevisiae deletion strains, locus YNL322C, strain KRE1, stronger effect = lower value 0.941 | S. cerevisiae deletion strains, locus YNR049C, strain mso1, stronger effect = lower value 0.975 | S. cerevisiae deletion strains, locus YNR052C, strain pop2, stronger effect = lower value 0.963 | S. cerevisiae deletion strains, locus YOL006C, strain TOP1, stronger effect = lower value 0.843 | S. cerevisiae deletion strains, locus YOL012C, strain htz1 0.8 | S. cerevisiae deletion strains, locus YOR001W, strain rrp6, stronger effect = lower value 0.963 | S. cerevisiae deletion strains, locus YOR061W, strain CKA2, stronger effect = lower value 0.948 | S. cerevisiae deletion strains, locus YOR069W, strain VPS5, stronger effect = lower value 0.963 | S. cerevisiae deletion strains, locus YOR070C, strain gyp1, stronger effect = lower value 0.965 | S. cerevisiae deletion strains, locus YOR080W, strain dia2, stronger effect = lower value 1.02 | S. cerevisiae deletion strains, locus YOR083W, strain WHI5, stronger effect = lower value 0.914 | S. cerevisiae deletion strains, locus YOR106W, strain vam3, stronger effect = lower value 0.942 | S. cerevisiae deletion strains, locus YOR136W, strain idh2, stronger effect = lower value 0.962 | S. cerevisiae deletion strains, locus YOR144C, strain elg1, stronger effect = lower value 0.94 | S. cerevisiae deletion strains, locus YOR184W, strain ser1, stronger effect = lower value 0.977 | S. cerevisiae deletion strains, locus YOR231W, strain MKK1, stronger effect = lower value 0.971 | S. cerevisiae deletion strains, locus YOR265W, strain rbl2, stronger effect = lower value 0.981 | S. cerevisiae deletion strains, locus YOR290C, strain snf2, stronger effect = lower value 0.921 | S. cerevisiae deletion strains, locus YOR316C, strain cot1, stronger effect = lower value 0.924 | S. cerevisiae deletion strains, locus YPL055C, strain LGE1, stronger effect = lower value 0.965 | S. cerevisiae deletion strains, locus YPL106C, strain sse1, stronger effect = lower value 1.01 | S. cerevisiae deletion strains, locus YPL240C, strain hsp82, stronger effect = lower value 0.978 | S. cerevisiae deletion strains, locus YPL241C, strain CIN2, stronger effect = lower value 0.961 | S. cerevisiae deletion strains, locus YPR163C, strain tif3, stronger effect = lower value 0.938 | S. cerevisiae deletion strains, strain wtn01, stronger effect = lower value 0.932 | S. cerevisiae strains, strain wild type, stronger effect = lower value 0.952
active: S. cerevisiae deletion strains, locus YKL068W, stronger effect = lower value 0.902 | S. cerevisiae deletion strains, locus YKL085W, strain MDH1 (second series), stronger effect = lower value 0.909 | S. cerevisiae deletion strains, locus YKL085W, strain MDH1, stronger effect = lower value 0.909 | S. cerevisiae deletion strains, locus YKL160W, strain elf1, stronger effect = lower value 0.873 | S. cerevisiae deletion strains, locus YKR001C, strain vps1, stronger effect = lower value 0.879 | S. cerevisiae deletion strains, locus YLR027C, strain aat2, stronger effect = lower value 0.916 | S. cerevisiae deletion strains, locus YLR039C, strain RIC1, stronger effect = lower value 0.506 | S. cerevisiae deletion strains, locus YLR221C, strain rsa3, stronger effect = lower value 0.872 | S. cerevisiae deletion strains, locus YLR262C, strain YPT6 (second series), stronger effect = lower value 0.659 | S. cerevisiae deletion strains, locus YLR262C, strain YPT6, stronger effect = lower value 0.57 | S. cerevisiae deletion strains, locus YLR320W, strain mms22, stronger effect = lower value 0.622 | S. cerevisiae deletion strains, locus YLR342W, strain FKS1, stronger effect = lower value 0.89 | S. cerevisiae deletion strains, locus YML124C, strain tub3, stronger effect = lower value 0.929 | S. cerevisiae deletion strains, locus YMR058W, strain fet3, stronger effect = lower value 0.846 | S. cerevisiae deletion strains, locus YMR205C, strain PFK2, stronger effect = lower value 0.665 | S. cerevisiae deletion strains, locus YNL071W, strain lat1, stronger effect = lower value 0.638 | S. cerevisiae deletion strains, locus YOL147C, strain pex11, stronger effect = lower value 0.929 | S. cerevisiae deletion strains, locus YOR270C, strain vph1, stronger effect = lower value 0.67 | S. cerevisiae deletion strains, locus YPL051W, strain arl3, stronger effect = lower value 0.872 | S. cerevisiae deletion strains, locus YPL078C, strain atp4, stronger effect = lower value 0.865 | S. cerevisiae deletion strains, locus YPL256C, strain CLN2, stronger effect = lower value 0.821 | S. cerevisiae deletion strains, locus YPR119W, strain clb2, stronger effect = lower value 0.923 | S. cerevisiae deletion strains, locus YPR141C, strain kar3, stronger effect = lower value 0.89 | S. cerevisiae deletion strains, locus YPR167C, strain met16, stronger effect = lower value 0.91
